IL-1B inflam inh: inflammasome signaling inhibition, IL-1 beta readout; THP-1 LPS/ATP IL-1B secretion, AlphaLISA, 16 h; stronger effect = lower value; activity change, % at 57.5 µM; 360,000 tested, 4.7% active; AID 743279; in the data active means activity change below about -50%; inconclusive means mostly about -30% to -49%
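Secreted IL-1B measured by AlphaLISA bead assay after 16 h compound exposure of THP-1 cells; compounds (final up to 57.5 uM) added 1 h before LPS (250 ng/mL) and ATP (1.25 mM) stimulation; lower signal means less secretion.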
ELG1 repair inh: inhibitors of ELG1-dependent DNA repair in HEK293T cells. 330,000 tested, 2.3% active. Potency, µM (doses to about 46.1 µM), without a hit: top-dose activity change, negative = inhibition, hits mostly inhibitors. HEK293T ELG1-luciferase reporter, luminescence, 16 h; DNA damage induced by 5-fluorouridine; further: potency means the concentration at half of the fitted maximal effect; nearly all actives have a fitted effect of over 55% in size
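Overnight (16 hr) co-exposure of 2,000 cells/well to 5-fluorouridine and compound at 37 °C preceded detection. Luciferase was quantified via ONE-Glo luminescence; loss of signal denotes inhibition.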
TDP1 cell noCPT: qHTS for Inhibitors of human tyrosyl-DNA phosphodiesterase 1 (TDP1): qHTS in cells in absence of CPT. DT40 Tdp1-/- hTDP1 cells, no CPT, ATP luminescence, 48 h. Potency, µM (series often up to 46.2 µM), without a hit: at the highest dose activity change, negative = growth inhibition, actives largely listed as inhibitors. 420,000 tested, 15% active; further: potency means the concentration at half of the fitted maximal effect; nearly all actives have a fitted effect of over 55% in size
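Stably hTDP1-transfected Tdp1-null chicken DT40 cells were treated with library compounds minus camptothecin and grown for at least 48 hr at 37 °C, after which cellular ATP was quantified by luminescence.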
HT1080NT lethal: kills 2HG-producing HT-1080-NT fibrosarcoma cells | Potency, µM (titrated, usually from 46.1 µM), for the others: top-dose activity, negative = less viability, usual class: cytotoxic | 360,000 tested, 1.6% active | HT-1080-NT fibrosarcoma viability, CellTiter-Glo ATP luminescence, 48 h;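 further: NT is the 2HG producing partner of a matched IDH1 knockdown line; potency means the concentration at half of the fitted maximal effect; 0% = DMSO-treated cells and -100% = media-only wells without cells; nearly all actives have a fitted effect of over 55% in size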
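Fibrosarcoma NT cells, 750 per well in 5% FBS RPMI, were exposed to compound for 48 hours. Viability: CellTiter-Glo luminescence.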
DT40 TDP1 CPT: DT40-hTDP1 cell growth loss with CPT | chicken DT40 Tdp1-/-;hTDP1 cells + 20 nM CPT, ATP luminescence, 48 h | Potency, µM (top dose mostly 46.2 µM), for the others: top-dose activity change, negative = growth inhibition, most hits filed as inhibitors | 420,000 tested, 12% active; further: potency means the concentration at half of the fitted maximal effect; nearly all actives have a fitted effect of over 55% in size
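Chicken DT40 Tdp1-/- cells complemented with human TDP1, 400 cells/well, exposed to compounds plus 20 nM camptothecin for at least 48 h at 37 C; viability read as ATP content by CellTiter-Glo luminescence.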
HT1080 IDH1KD tx: kills HT-1080 cells with IDH1 knockdown | HT-1080 IDH1 knockdown viability, ATP luminescence, 48 h | Potency, µM (highest dose often 46.1 µM), inactives show at the highest dose activity, negative = toxicity, hits mostly cytotoxic | 360,000 tested, 2% active;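 further: potency means the concentration at half of the fitted maximal effect; 0% = DMSO wells and -100% = cell-free medium wells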
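In this qHTS, HT-1080 cells depleted of IDH1 are exposed for 48 h at 37 °C to compound titrations. Toxicity is scored from CellTiter-Glo luminescence, with DMSO as full viability and medium alone as none.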
* hit, by the source's call; ? = inconclusive; · = not tested or not shown; [ ] = dose if it differs, or a comment. Only some compounds are listed: those with a hit (about 19% of all), similar ones and a draw of the others. Unless noted, the call rests on the fitted dose curve; in most records, active means well fitted curve in the direction sought with a large enough effect; inconclusive means small, poorly fitted or top-dose-only effect, or another doubt; inactive means no such curve, though single readings can be large; an effect the other way counts as inactive or inconclusive. Unless noted, on the % scale 0 is the no-effect control and ±100 the full control effect.

SMILES	IL-1B inflam inh	ELG1 repair inh	TDP1 cell noCPT	HT1080NT lethal	DT40 TDP1 CPT	HT1080 IDH1KD tx
Cc1ccc(C2CC(c3cccs3)=NN2C(=O)CSc2nc3ccccc3o2)cc1 (configuration not stated)	?	1%	?	0%	15µM*	-4%
COc1ccc([C@H]2C[C@@H](O)[C@H](n3cc(COC(=O)c4ccccc4)nn3)CN2C(=O)c2cccs2)cc1	28	·	?	5%	?	5%
COc1ccc(N(C)S(=O)(=O)c2cccc(C(=O)OCC(=O)Nc3cc(C)ccc3OC)c2)cc1	-23	·	?	-1%	-6%	3%
CCc1ccc(C2NC(=S)NC3=C2C(=O)CCC3)cc1 (configuration not stated)	2	7%	-19%	-5%	-5%	-11%
COc1cc(-c2noc(CN3CCN(c4cccc(Cl)c4)CC3)n2)cc(OC)c1OC	·	·	21µM*	·	16µM*	·
COc1ccc(Nc2ncc3c(n2)CCN(Cc2ccc(Br)s2)C3)c(OC)c1	·	·	13µM*	·	21µM*	·
CN(CC(=O)Nc1cccc(F)c1)C(=O)CCN1C(=O)C2CC=CCC2C1=O (configuration not stated)	45	-8%	-5%	-2%	-18%	-2%
CC[C@@H](C)CCCCC(=O)N[C@@H](CCNCS(=O)(=O)O)C(=O)N[C@H](C(=O)N[C@@H](CCNCS(=O)(=O)O)C(=O)N[C@H]1CCNC(=O)[C@H]([C@@H](C)O)NC(=O)[C@H](CCNCS(=O)(=O)O)NC(=O)[C@H](CCNCS(=O)(=O)O)NC(=O)[C@H](CC(C)C)NC(=O)[C@@H](CC(C)C)NC(=O)[C@H](CCNCS(=O)(=O)O)NC1=O)[C@@H](C)O	·	·	9.4µM*	·	?	·
CC(=O)Nc1ccccc1-c1nc2cc(C#N)c(C#N)cc2[nH]c1=O	8	?	21µM*	-2%	21µM*	8%
O=S(=O)(c1ccccc1)N1CCN(c2nnc(-c3ccccc3)c3ccccc23)CC1	3	23µM*	15µM*	3%	18µM*	16%
CN1\C(=C/C=C/C=C/C=[N+](C)C)C(C)(C)c2ccccc21	-21	-24%	2.3µM*	?	2.6µM*	?
O=C(NCc1nc2ccccc2[nH]1)C1=C[C@@H](c2ccccc2)C[C@@H](OCc2ccc(CO)cc2)O1	-8	-21%	?	-21%	?	-12%
CCOC(=O)N1CCN(C(=O)c2ccc(Oc3ccc([N+](=O)[O-])cc3)cc2)CC1	-11	?	23µM*	-1%	16µM*	-18%
C[C@@H]1CN([C@@H](C)CO)C(=O)Cc2cc(NC(=O)Nc3ccc(C(F)(F)F)cc3)ccc2O[C@@H]1CN(C)S(=O)(=O)c1ccc(Cl)cc1	?	21µM*	15µM*	?	?	23µM*
O=C(NCCc1nc2ccccc2[nH]1)/C(=C/c1ccco1)NC(=O)c1ccc(Br)o1	0	?	?	4%	?	2%
Cc1nnc(NC(=O)c2ccc(S(=O)(=O)N(C)c3ccccc3)cc2)s1	-5	-1%	-24%	-6%	-22%	-24%
CCN1CCN(c2c(Cl)cccc2NC(=O)c2cc3ccccc3o2)CC1	-25	·	18µM*	-2%	?	0%
Cc1ccc(N(CC(=O)N2CCCCCC2)S(C)(=O)=O)cc1	-7	·	7%	3%	4%	-3%
CCOC(=O)CC1(C)NC(C(=O)O)C(C)(C)S1 (configuration not stated)	20	·	4%	1%	2%	10%
Cc1nc2ccccc2n1CCc1nc2c3ccccc3nc(SCc3ccc(C#N)cc3)n2n1	·	·	-6%	·	-16%	·
O=C(CN1C(=O)CCC1=O)c1ccc(-c2ccccc2)cc1	3	?	-25%	?	-10%	25%
CCOC(=O)c1c(NC(=O)CSc2nnc(-c3cccc(C)c3)n2CC)sc(C(C)=O)c1C	?	?	23µM*	-14%	23µM*	?
O=C(CCN1C(=O)/C(=C/c2ccccc2)SC1=S)N1CCCCCC1	-101*	?	21µM*	-2%	12µM*	-6%
Cc1cccc(C)c1Nc1c(-c2cccs2)nc2ncccn12	·	·	?	·	21µM*	·
O=C(NCCCN1CCCC1=O)C1CCN(S(=O)(=O)c2ccccc2)CC1	11	17%	-5%	15%	0%	3%
SMILES	IL-1B inflam inh	ELG1 repair inh	TDP1 cell noCPT	HT1080NT lethal	DT40 TDP1 CPT	HT1080 IDH1KD tx
C[C@@H]1C[C@@H](CC(=O)NCC2Cc3cccc(-c4ccncc4)c3O2)NC(=S)N1 (some centres not stated)	·	·	-19%	·	-24%	·
CC(C)(C)[C@H]1CCC(=O)N([C@H](CSc2ccc(Br)cc2)Cc2ccccc2)CC1	0	11%	14µM*	-2%	18µM*	-8%
Cn1nc(C(C)(C)C)cc1C(=O)N1CCCCC1c1cc(C(=O)NCc2cccnc2)no1 (configuration not stated)	20	·	21µM*	6%	23µM*	8%
O=C(CN1C(=O)NC2(CCCC2)C1=O)NCc1ccc(F)cc1	5	2%	-6%	6%	-21%	24%
COc1ccc(-c2nc3oc4cc(OC)ccc4c(=O)c3c(=O)n2Cc2ccco2)cc1	-24	?	23µM*	0%	?	-3%
COc1ccc(C2CC(c3ccc4ccccc4c3)=NN2C(=O)CN2C(=O)CCC2=O)cc1 (configuration not stated)	?	-7%	23µM*	-1%	26µM*	-8%
O=C(NCC1CCCO1)c1ccc2c(c1)S(=O)(=O)c1ccccc1C2=O (configuration not stated)	-20	·	-23%	-3%	-15%	9%
Oc1cccc(Nc2c3ccccc3nc3ccccc23)c1	-25	?	1.8µM*	?	1.2µM*	?
O=C(Nc1nc2n(n1)C(c1ccccc1)C=C(c1ccccc1)N2)c1ccco1 (configuration not stated)	-3	?	11%	24%	6%	15%
CCc1ccc(S(=O)(=O)c2nnn3c2nc(Nc2ccc(F)cc2)c2cc(Cl)ccc23)cc1	·	·	5.2µM*	·	3.7µM*	·
Cc1ccc(-n2nnnc2CNC(=O)c2cc(C(F)(F)F)cc(C(F)(F)F)c2)cc1C	·	·	16µM*	·	?	·

Screening data (PubChem BioAssay)
